High-throughput results deposited in PubChem BioAssay by National Center for Advancing Translational Sciences (NCATS).
The list is not random: actives were taken first. Their share in the collection is about 10%.
HEK cytotox = HEK 293 cell cytotoxicity; HEK 293 viability, ATP luminescence (CellTiter-Glo), 48-72 h; Potency, µM (titrated, usually from 115 µM), actives largely listed as inhibitors; actives 6.6% (n = 94,000); AID 1345083; note: nearly all actives have a fitted effect of over 60% in size
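ATP-coupled CellTiter-Glo luminescence served as viability read-out, recorded 10 min after reagent addition at room temperature. HEK 293 cells, 250 cells/well, had been incubated with pintool-transferred compound for 48 or 72 hr at 37 degree Celsius.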
NIH3T3 tox = cytotoxic compounds in NIH 3T3 cells. NIH 3T3 viability, CellTiter-Glo ATP luminescence, 48-72 h. actives 4.3% (n = 94,000). Potency, µM (titrated, usually from 96.7 µM), most hits filed as inhibitors. AID 1345082; note: nearly all actives have a fitted effect of over 55% in size
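Cells were seeded at 400 per well, treated with pin-transferred compound, and kept 48 or 72 hr at 37 °C before CellTiter-Glo addition and luminescence imaging of cellular ATP.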
FLuc inh = blocks purified firefly luciferase enzyme activity; P08659; purified P. pyralis luciferase, luminescence, biochemical; Potency, µM (top dose mostly 115 µM), actives largely listed as inhibitors; actives 2.5% (n = 76,000); AID 1347043; note: nearly all actives have a fitted effect of over 65% in size
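FLuc 10nM, D-luciferin 10uM, ATP 10uM, Mg acetate 10mM, Tris acetate pH 7.5, Tween/BSA; cpd qHTS; enzyme added last; CCD luminescence.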
hNpr1 antagonist = antagonists of human natriuretic peptide receptor Npr1; P16066; HEK293 hNpr1 GloSensor cGMP, ANP-stimulated luminescence; Potency, µM (titrated, usually from 46.3 µM), most hits filed as inhibitors; actives 1.6% (n = 76,000); AID 1347048; calls by dose curve; note: nearly all actives have a fitted effect of over 60% in size
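Compound pre-incubated 30 min at room temperature on GloSensor-loaded HEK293 cells stably carrying hNpr1 and the pGS-40F cGMP biosensor. Stimulation uses hNppA at 0.1 nM final; luminescence is taken at baseline and 20 min post-agonist.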
GPT2 inh = GPT2 alanine aminotransferase inhibition; Recombinant GPT2, coupled pyruvate oxidase/HRP Amplex Red fluorescence; Potency, µM (series often up to 57.7 µM), most hits filed as inhibitors; actives 0.25% (n = 100,000); note: nearly all actives have a fitted effect of over 60% in size
Target sequence (Q8TD30 whole entry, looked up): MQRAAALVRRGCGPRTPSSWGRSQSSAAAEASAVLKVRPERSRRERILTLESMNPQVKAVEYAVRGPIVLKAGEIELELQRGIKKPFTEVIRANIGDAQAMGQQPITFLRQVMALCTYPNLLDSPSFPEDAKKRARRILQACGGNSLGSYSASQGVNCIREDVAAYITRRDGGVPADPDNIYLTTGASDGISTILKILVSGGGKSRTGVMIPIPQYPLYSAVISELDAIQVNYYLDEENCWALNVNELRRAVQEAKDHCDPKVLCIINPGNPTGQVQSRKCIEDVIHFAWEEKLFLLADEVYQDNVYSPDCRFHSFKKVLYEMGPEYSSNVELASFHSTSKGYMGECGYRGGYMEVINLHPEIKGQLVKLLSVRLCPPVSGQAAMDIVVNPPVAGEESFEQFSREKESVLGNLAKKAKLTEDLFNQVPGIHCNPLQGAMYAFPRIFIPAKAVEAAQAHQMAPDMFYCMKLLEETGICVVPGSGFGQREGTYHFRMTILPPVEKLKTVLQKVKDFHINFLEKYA
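Inhibition is scored from Amplex Red fluorescence generated when pyruvate oxidase and HRP act on pyruvate released by GPT2. Reactions contain 10ng/uL enzyme, 250uM a-KG and 2mM L-alanine and run 30 min at room temperature.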
A number is an active result; n = inactive; u = inconclusive; x = not tested or not shown; ! = not confirmed by another sample. Unless noted, calls come from the whole dose curve; as a rule, active = well fitted curve in the direction sought with a large enough effect; inconclusive = small, poorly fitted or top-dose-only effect, or another doubt; inactive = no such curve, though single readings can be large; an effect the other way counts as inactive or inconclusive.

SMILES | HEK cytotox | NIH3T3 tox | FLuc inh | hNpr1 antagonist | GPT2 inh
CCc1nc2c(c(-c3ccc(Cl)cc3)n1)CN(Cc1cccc(F)c1)CC2 | 20µM | 11µM | n | n | n
COc1ccc2[nH]cc(CCNC(=O)c3ccc4c(c3)C(O)CCCCCN4C)c2c1 (stereo not drawn) | u | u | n | n | n
O=C(NCCc1ccccc1)C1CN(C2CCCC2)C(=O)N1 (stereo not drawn) | n | n | x | x | n
O=C(Cc1ccccn1)N1CCN(C(=O)c2nc3cccnc3n(CCc3ccccc3)c2=O)CC1 | n | n | x | x | n
COc1cc(C)c2c(c1C)C[C@H](C(C)C(=O)N1CCN(c3ccc(F)cc3)CC1)CC2 (stereo partly drawn) | u | u | n | u | n
O=C(Nc1cc(-c2ccncc2)nn1-c1ccccc1)c1ccc(F)cc1 | u | u | x | x | n
COc1ccccc1-c1ccc(CN2CCCCC2C(=O)NCc2ccccc2Cl)cc1 (stereo not drawn) | u | 28µM | x | x | x
Cc1noc(C)c1-c1cc2c(cc(-c3ccccc3)n2C)c(-c2cccnc2)n1 | u | u | n | n | u
COc1ccc(Nc2ccc3c(n2)CN(Cc2ccccc2C)C(=O)CO3)cc1 | 89µM | 79µM | n | u | n
CCC1(C(=O)Nc2ccc(C)c(F)c2)CCCCC(=O)N1 (stereo not drawn) | n | n | n | n | n
COc1ccccc1N1CCCc2ncc(C(=O)N(C)Cc3ccccc3)cc21 | 100µM | u | n | n | n
O=C(Cc1ccccn1)NC1CCN(C(=O)c2ccc(-c3cccs3)cc2)CC1 | u | n | x | x | n
Cc1ccc(C(=O)N2CCCC3(CCNCC3)CC2)cc1Cl | u | 79µM | n | n | n
O=C(NCc1ccc(F)cc1F)C1CCCN(c2cn[nH]c(=O)c2)C1 (stereo not drawn) | n | n | n | n | n
Cc1ccc(C(CC(=O)N2CCCCC2)c2cn(C)c3ccccc23)cc1 (stereo not drawn) | 50.1µM | u | n | n | n
COc1ccc(NC(=O)c2cccc3c2CCN3C(=O)c2ccc(F)cc2)cc1OC | n | n | u | n | n
O=C(Nc1cccnc1)[C@@H]1C[C@@H](c2ccc(F)cc2)N(CCOc2ccccc2)C1 | u | 89µM | n | u | n
C[S+](=O)([O-])c1ccc(-c2cc(C(=O)N3CCN(c4ncccn4)CC3)nn3cccc23)cc1 | 50µM | n | x | x | n
COc1ccc(CN2CCCC3(Cc4ccccc4CNC3=O)C2)cc1 (stereo not drawn) | n | u | x | x | n
C[C@@]12CO[C@@H](COc3ccccc3)O[C@@H]1CC[C@]1(C)C2CC[C@@H](O)[C@H]1CC(=O)NCc1cc(F)cc(F)c1 (stereo partly drawn) | 28µM | u | n | u | n
COc1cccc([S+](=O)([O-])N2CCC3(CC2)C(=O)NN=C3c2cccnc2)c1 | u | u | n | u | n
Cc1noc2c(-c3cccnc3NC3CCN(C)CC3)cc(-c3ccc(Cl)cc3)nc12 | 89.1µM | 22.4µM | n | n | n
COc1ccc2[nH]c3c(c2c1)CCNC31CCN(C(=O)c2cnc(C)cn2)CC1 | u | n | n | n | n
CNC(=O)c1cc(C)nc2onc(C3CCCN(C(=O)c4ccc(OC)cc4)C3)c12 (stereo not drawn) | n | n | x | x | x
COc1ccc(-c2nc(C3CC(=O)N(c4ccc(F)c(Cl)c4)C3)no2)cc1 (stereo not drawn) | n | n | n | u | n
SMILES | HEK cytotox | NIH3T3 tox | FLuc inh | hNpr1 antagonist | GPT2 inh
Cc1nnc2ccc(N3CCC(NC(=O)C4CCCC4)C3)nn12 (stereo not drawn) | n | n | x | x | x
COc1ccc(C(=O)N2CCC(Oc3ccc(-c4noc(C(C)C)n4)cc3)C2)cc1 (stereo not drawn) | 39.8µM | u | n | u | n
CC(=O)N1CCN(Cc2ccccc2-c2ccc(C)c(Cl)c2)CC1 | u | u | x | x | n
CCOCCNC(=O)C1CCCN(c2nccc(Nc3ccccc3F)n2)C1 (stereo not drawn) | u | u | x | x | n
CCN1c2cc(C(=O)N3CCN(c4cccc(C)c4)CC3)ccc2C(=O)N2CCCCC21 (stereo not drawn) | u | u | n | n | n
CO[C@@H]1COCC[C@H]1NC1CCN(c2ncc3ccc(F)cc3n2)CC1 | n | n | n | n | n
Cc1cccc(NC(=O)Cn2c(-c3ccccc3)nc(C)cc2=O)c1 | u | u | n | n | n
CCOc1cc(C(=O)NC2CCN(c3cc(-c4ccccc4)[nH]n3)CC2)cc(OCC)c1OCC | 45µM | u | n | n | n
Cc1nn(-c2ccccc2)c2c1C(C1CC1)N(CC1CN(C(=O)C3CCCC3)C1)C2=O (stereo not drawn) | u | 45µM | x | x | x
